Screening results deposited in PubChem by Broad Institute.
aSyn 5UTR act – Activators working through SNCA 5'UTR binding (MLPCN); alpha-synuclein 5'UTR reporter, activators screen; activity score, % (tested at 7.5 µM), hits read low; 300,000 tested, 7.1% active; AID 1814; in the data active means activity score below about -60%
* marks the source's active call; other numbers are inactive results. Only a sample is shown.

SMILES	aSyn 5UTR act
O=C(CCS(=O)(=O)c1ccccc1)N1CCN(c2ccccc2)CC1	-78*
O=C(NCC1CCCO1)C(=O)c1c[nH]c2ccccc12 (configuration not stated)	-73*
O=C(Nc1nccs1)c1cccc(NC(=O)C(F)(F)F)c1	-86*
Cc1cc(C)n(-c2ccc(C(=O)NC3=NCCS3)cc2)n1	-110*
CN(C)/C=C/C(=O)/C=C/c1ccc(Cl)cc1	-180*
Cc1cc2nc(-c3cccnc3SCC(=O)NC(C)C)[nH]c2cc1C	-122*
COc1cc(Cl)ccc1OCc1cc(C(=O)NCc2cc(C(C)C)no2)no1	-147*
CCCN(CCC)CCCNC(=O)c1cc2c(=O)n(CC)c3ccccc3c2s1	-300*
COc1ncnc2c1cnn2-c1ccccc1	-67*
O=C(C(Cl)c1ccccc1)N1CCCC1 (configuration not stated)	-112*
c1ccc(SCCN2CCc3ccccc3C2)cc1	-97*
COc1ccccc1N1CCN(/N=C/C=C\c2ccco2)CC1	-136*
CNC(=S)Nc1ccc(-c2nc3ccc(C)cc3s2)cc1	-91*
c1ccc(-c2nnc(-c3ccncc3)o2)cc1	-89*
O=C(NCCc1ccc(Cl)cc1)c1ccc(Br)s1	-180*
c1ccc(-c2cc(N3CCCCC3)ncn2)cc1	-135*
CC(=O)Nc1ccc(-c2cn3c(n2)SCC3)cc1	-83*
O=C(c1ccc(CS(=O)Cc2ccccc2Cl)o1)N1CCN(c2ccccn2)CC1 (configuration not stated)	-85*
COc1cccc(C=O)c1OCCCOc1cccc2cccnc12	-129*
COc1ccc(C2C=C(C)Nc3ncnn32)cc1 (configuration not stated)	-154*
Cc1ccc(S(=O)(=O)Nc2cccc(-c3ccc(N4CCCCCC4)nn3)c2)cc1	-125*
COc1cc(C(=O)N2CCN(c3cccc(C)c3C)CC2)cc(OC)c1OC	58
CCC(NC(=O)c1cc(COc2ccc(Cl)cc2OC)on1)c1ccncc1 (configuration not stated)	-121*
COc1ccc2c(c1OC)C(=O)OC2Nc1nc(-c2cc3cc(Br)ccc3oc2=O)cs1 (configuration not stated)	-221*
COc1ccc(Oc2ncnc3sccc23)cc1	-95*
SMILES	aSyn 5UTR act
Cc1ccc(/C=C/C(=O)Nc2cc(C)on2)cc1	-227*
CC(=O)Nc1sc(C)c(C)c1C(=O)OCCOc1ccccc1	-130*
COc1ccc(/C=N\Nc2ccccn2)c(OC)c1	-155*
COc1ccc(-c2cc(C(F)(F)F)nc(S(=O)(=O)CCC(=O)N3CCOCC3)n2)cc1	-76*
CC1=NN(C(N)=S)C(=O)C1N=Nc1ccc(F)cc1 (configuration not stated)	-89*
c1ccc(Nc2ccnc(Nc3ccccc3)n2)cc1	-100*
CCOC(=O)c1c(C)[nH]c(C=O)c1Cc1cccc(Cl)c1	53
CCCCN1C(=O)/C(=C2\SC(N3CCCCC3)=NC2=O)c2ccccc21	-149*
COc1ccc(C2CC(=O)c3ccccc3O2)cc1 (configuration not stated)	-147*
CCc1nnc(NC(=O)c2cc(C)oc2C)s1	-88*
CCC(C)(C)NC(=O)/C=C/c1cnc2ccccc2n1	-122*
Cc1c(C(=O)NCc2ccc3c(c2)OCO3)oc2ccc(S(=O)(=O)N3CCCCCC3)cc12	60
NS(=O)(=O)c1ccc(CCNC(=O)c2ccc3ccccc3n2)cc1	-83*
O=C(Nc1cccc2cccnc12)c1ccc2c(c1)OCCO2	-178*
Cc1ccc(C(=O)CSc2nnc(C(C)C)n2C)cc1C	-75*
C=CCn1c(Sc2ccccc2)nc2c1c(=O)[nH]c(=O)n2C	60
CC(C)NC(=S)N/N=C/c1sc(N2CCCCC2)nc1-c1cccs1	-69*
O=C(C1CCCN(c2ncnc3c2nc2n3CCCCC2)C1)N1CCN(c2ccccc2)CC1 (configuration not stated)	-148*
CN(C)c1ccc(/C=C(\C#N)c2ccccn2)cc1	102
COc1cc(CNCc2ccccn2)ccc1OCc1ccc(Cl)c(Cl)c1	-114*
COc1cc(NC(=O)c2cccs2)ccc1NC(=O)c1ccco1	-149*
O=C(NNC(=S)Nc1ccc(F)cc1F)c1ccco1	-109*
CC(=O)c1ccc(OCc2cc(C(=O)N3CC4C[C@@H]5CC3C[C@H](C4)C5)no2)cc1	-134*
C(=C\c1ccco1)/C1=NN(c2ccccc2)C(c2ccco2)C1 (configuration not stated)	-210*
O=C(Cc1csc(Nc2nc(=S)[nH]c3ccccc23)n1)NCCCN1CCN(c2ccccc2F)CC1	92
O=C1C(Cl)=C(Nc2ccccc2O)C(=O)N1CCc1ccccc1	-87*
Cc1cc(NC(=O)/C=C/c2ccc(Cl)cc2)no1	-78*
COc1ccc(NC(=O)n2ncc3cc(Cl)ccc32)cc1OC	-142*
CCOc1ccc(N2C(N)=NC(N)=NC2(C)C)cc1	66
O=C(CSc1nnc(-c2ccc(O)cc2)o1)Nc1ccc2c(c1)OCCO2	-83*
